In PubChem BioAssay (EPA / NIEHS) one finds outcome and AC50 data, which are given here for 25 molecules.

Structures are written as SMILES. Active and inactive are the calls of the source. How the source made its calls: active means hit-call score of the fitted dose curve at least 0.9, where 1 is the maximum; inactive means score below 0.9.

The nature of this experiment: BSK_SAg_PBMCCytotoxicity: PBMC Cytotoxicity Assessment in the BioMAP Diversity Plus: SAg Assay (AID 2283093).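 Further: PBMC viability measured as Alamar Blue reduction fluorescence at 546/580 nm; fitted both ways against DMSO so a hit may be loss or gain of signal.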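 On AC50: PBMC superantigen activated with SEB plus TSST-1 one hour after compound addition.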 To be noted: primary human HUVEC with PBMC. Summed up: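 Human umbilical vein endothelial cells co-cultured with PBMC; PBMC (75,000/well) pre-treated with compound 1 h, then activated with SEB and TSST-1 (20 ng/mL final each) for 90 h. Alamar Blue added 6 h, fluorescence 546/580 nm; bidirectional fit versus DMSO.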
Take `Oc1c(Br)cc(Br)cc1Br`: the outcome was inactive.

Take `c1ccc2sc(SNC3CCCCC3)nc2c1`: the AC50 (usually the midpoint of the concentration-response curve, whichever way the signal moves) was 27 µM (active).

As for `CCOP(=O)(OCC)SCCSCC`, the result was inactive.

For `Cc1cc(C)cc(C)c1`, the result was inactive.

Take `O=S(=O)(c1ccc(Cl)cc1)c1cc(Cl)c(Cl)cc1Cl`: the outcome was inactive.

Consider `Cc1ccccc1OP(=O)(Oc1ccccc1)Oc1ccccc1`, for which the result was inactive.

As to `OCCCCO`, the result was inactive.

Consider `CC(C)(COCC1CO1)COCC1CO1` (stereo not given), for which the outcome was inactive.

Regarding `OC(Cc1ccccc1Cl)(Cn1cncn1)C1(Cl)CC1` (stereo not given), the result was inactive.

`CCCCN(CCCC)C(=S)[S-].CCCCN(CCCC)C(=S)[S-].[Ni+2]`: the result was inactive.

For `C[C@]12CC[C@@H](O)C[C@@H]1CC[C@@H]1[C@@H]2CC[C@]2(C)C(=O)CC[C@@H]12`, the outcome was inactive.

For the molecule `CCOP(=S)(OCC)OP(=S)(OCC)OCC`, the AC50 is 25.3 µM (active).

For the molecule `OCCN(CCO)CCO`, the result was inactive.

In the case of `O=C(O)COc1cc(Cl)c(Cl)cc1Cl`, the result was inactive.

As to `Clc1cccc(Cl)c1Cl`, the result was inactive.

Take `Clc1cccc(Cl)c1`: the outcome was inactive.

On to `O=[N+]([O-])c1cccc2ccccc12`, for which the result was inactive.

Regarding `Cc1ccc(OP(=O)(Oc2ccc(C)cc2C)Oc2ccc(C)cc2C)c(C)c1`, the AC50 is 20 µM (active).

In the case of `CCC(C)(C#N)N=NC(C)(C#N)CC` (stereo not given), the outcome was inactive.

For the molecule `NC(=O)CCl`, the result was inactive.

With `Cc1cccc(OP(=O)(Oc2cccc(C)c2)Oc2cccc(C)c2)c1`, the result was inactive.

As to `CC(C)N(C(=O)CCl)c1ccccc1`, the AC50 was 16.7 µM (active).

Turning to `c1ccc(-c2cccc(-c3ccccc3)c2)cc1`, the AC50 was 20 µM (active).

As to `O=S(=O)(C(Cl)(Cl)Cl)C(Cl)(Cl)Cl`, the AC50 is 2.3 µM (active).

As for `O=c1oc2ccccc2c(O)c1C(CC(O)c1ccc(-c2ccc(Br)cc2)cc1)c1ccccc1` (stereo not given), the AC50 was 23.5 µM (active).
